Data: PubChem BioAssay AID2284357 (EPA ToxCast)
Results filed as inconclusive are left out. Calls of active or inactive are those of the source. Rule for the calls: active = hit-call score of the fitted dose curve at least 0.9, where 1 is the maximum; inconclusive = response in the unintended direction; inactive = score below 0.9.

Tested on: zebrafish Androgen Receptor (AR), gene 100005148
Test: ATG_zfAR_EcoTox2: Attagene TRANS-FACTORIAL EcoTox-2 HepG2 Assay for zebrafish Androgen Receptor (AR)
Protocol: ATG_EcoTox2 is a cell-based, multiplexed assay created by modifying the existing Attagene TRANS-FACTORIAL system to include a panel of nuclear receptors from some or all the following species: human (Homo sapiens), african clawed frog (Xenopus laevis), rainbow trout (Oncorhynchus mykiss), japanese medaka (Oryzias latipes), and zebrafish (Danio rerio). The ECOTOX2-FACTORIAL format uses HepG2, a human liver cell line, with measurements taken at 24 hours after chemical dosing in a 24-well plate. ATG_zfAR_EcoTox2 is one of 29 assay components calculated in the ATG_EcoTox2 assay. It is designed to make measurements of mRNA induction, a form of inducible reporter, as detected with fluorescence intensity signals by Reverse transcription polymerase chain reaction (RT-PCR) and Capillary electrophoresis technology.The assay endpoint ATG_zfAR_EcoTox2 was analyzed in the positive analysis fitting direction relative to DMSO as the negative control and baseline of activity. Using a type of inducible reporter, measures of mRNA for gain-of-signal activity can be used to understand the reporter gene at the transcription factor-level as they relate to the gene AR. Furthermore, this assay endpoint can be referred to as a primary readout, because this assay has produced multiple assay endpoints where this one serves a reporter gene function. To generalize the intended target to other relatable targets, this assay endpoint is annotated to the nuclear receptor intended target family, where the subfamily is steroidal.
Human liver HepG2 cells are transiently transfected with multiple reporter transcription units (MRTUs) in 6-well plates using FuGene 6 reagent (Roche; 3 ml FuGene/1 mg DNA). The MRTU constructs are regulated by a cis-regulating element (promoter). Each RTU expresses a GAL4-UAS that regulates the transcription of a nearby target reporter gene sequence. A major difference between the CIS and TRANS system is that in CIS activities of endogenous TFs are measured, whereas the TRANS assay evaluates changes in activities of exogenous, chimeric NR-Gal4 proteins. […] At the end of 24 hour incubation, total RNA was isolated using TriZol reagent (Invitrogen). The isolated RNA is then reverse-transcribed using oligo(dT) primer and Mo-MLV reverse transcriptase (Invitrogen) with DNAse I (Ambion) treatment for 30 min. The one-tenth of the produced cDNA was amplified by PCR using Taq DNA polymerase (Invitrogen) and two reporter sequence-specific primers. The PCR products were fluorescently labeled by primer extension with 6-arboxyfluorescein (6-FAM) 5'-labeled reporter sequence-specific primer (2 min at 95 C, 20 s at 68 C and 10 min at 72 C) and these products were digested with 5U of HpaI (New England Biolabs) for 2h at 37 C. The fragments were purified using Qiaquick PCR columns (Qiagen), analyzed on an ABI 3130xL genetic analyzer (Applied Biosystems) with peak positions identified by using a set of X-rhodamine (ROX)-labeled MapMarker1000 molecular weight standards (BioVentures). The raw capillary electrophoresis data was processed using Attagraph software (Attagene).

Compound	outcome
CC(c1cc2ccccc2s1)N(O)C(N)=O (centres undefined)	inactive
CC(C)OC(=O)C(C)(C)Oc1ccc(C(=O)c2ccc(Cl)cc2)cc1	inactive
C=C(c1ccc(C(=O)O)cc1)c1cc2c(cc1C)C(C)(C)CCC2(C)C	inactive
CC(C)(Oc1ccc(C2CC2(Cl)Cl)cc1)C(=O)O (centres undefined)	inactive
C[C@]12C=CC(=O)C=C1CC[C@@H]1[C@@H]2C(=O)C[C@@]2(C)[C@H]1CC[C@]2(O)C(=O)CO	inactive
Cc1cccc(Nc2cc(Cl)nc(SCC(=O)O)n2)c1C	inactive
CC(C)(Oc1ccc(Cl)cc1)C(=O)O	inactive
Cc1ccc(C)c(OCCCC(C)(C)C(=O)O)c1	inactive
C[C@@H]1C[C@H]2[C@@H]3CCC4=CC(=O)C=C[C@]4(C)[C@@]3(F)[C@@H](O)C[C@]2(C)[C@@]1(O)C(=O)COP(=O)(O)O	inactive
